Assay results published in PubChem BioAssay (NCATS).
Inconclusive results are not listed. Calls of active or inactive are those of the source. The call rests on the fitted dose curve.

Experiment: qHTS for identification of novel therapeutic agents for treatment of microphthalmiaassociated transcription factor (MiT) renal cell carcinoma (RCC) (AID 1963991)
Settings: CellTiter-Glo, 48 h; for z-score: stronger effect = lower value
Text: PI: Marston Linehan Ph.D.
Urologic Oncology Branch, Center for Cancer Research (CCR)
National Cancer Institute (NCI), National Institute of Health (NIH), Bethesda, Maryland
MiT-Renal Cell Carcinoma (RCC) is characterized by genomic translocations involving microphthalmia-associated transcription factor (MiT) family members TFE3, TFEB, or MITF. MiT-RCC represents a specific subtype of sporadic RCC that is predominantly seen in young patients and can present with heterogeneous histological features making diagnosis challenging. Moreover, the disease biology of this aggressive cancer is poorly understood and there is no accepted standard of care therapy for patients with advanced disease. Tumor-derived cell lines have been established from human TFE3-RCC providing useful models for preclinical studies. TFE3-RCC tumor derived cell lines and their tissues of origin were characterized by IHC and gene expression analyses. An unbiased high-throughput drug screen was performed to identify novel therapeutic agents for treatment of MiT-RCC. Potential therapeutic candidates were validated in in vitro and in vivo preclinical studies. Mechanistic assays were conducted to confirm the on-target effects of drugs. The results of a high-throughput small molecule drug screen utilizing three TFE3-RCC tumor-derived cell lines identified five classes of agents with potential pharmacological efficacy, including inhibitors of phosphoinositide-3-kinase (PI3K) and mechanistic target of rapamycin (mTOR), and several additional agents, including the transcription inhibitor Mithramycin A. Upregulation of the cell surface marker GPNMB, a specific MiT transcriptional target, was confirmed in TFE3-RCC and evaluated as a therapeutic target using the GPNMB-targeted antibody-drug conjugate CDX-011. […] The results of the high-throughput drug screen and validation studies in TFE3-RCC tumor-derived cell lines have provided in vitro and in vivo preclinical data supporting the efficacy of the PI3K/mTOR inhibitor.
SEQUENCE No. (e.g., 1, 2, 3, etc.); […] (e.g., Cells, Incubation, Reagent, etc.); VALUE; DESCRIPTION.
1; Cells; 3 uL; white, solid-bottom Grenier assay plate.
2; Compounds; 23 nL; Kalypsis pin-tool (Wako USA).
3; Incubation; 48 hr; 37 C, 5% CO2, 95% humidity.
4; Reagent; 3 uL; CellTiter-Glo reagent (Promega).
5; Incubation; 15 min; room temperature.
6; Detection; Luminescence; ViewLux plate reader (PerkinElmer).
NOTES (numbers refer to Sequence numbers above)
1. Quantitative high-throughput screening (qHTS) of 1912 pharmacologically defined small molecule compounds was conducted on three TFE3-fusion cell lines bearing three different fusion partners (UOK109, UOK124, UOK145). Briefly, 500 cells in complete growth media were plated into white, solid-bottom, 1536-well tissue culture treated plates (Grenier Cat. 789173-F) using a Multidrop Combi cassette dispenser.
2. Twenty-three nanoliter of 1912 pharmacologically defined small molecule compounds of the NCATS Mechanism Interrogation PlatE (MIPE) version 4.0 were added to each assay plate using a Pintool Dispenser (Wako) equipped with 1536 pin head.
3. Plates were covered with stainless steel gasketed lids and incubated for 48 hours at standard cell culture conditions.
4. Viability was assessed by adding 3uL of CellTiter-Glo detection reagent (Promega).
5. Plates were covered with gasket lids and incubated for 15 minutes at room temperature.
6. Luminescence was measured on a ViewLux plate reader (PerkinElmer). Post-screen data processing used DMSO controls as 100% viability and empty wells as 0% viability and dose response curve fitting was done for all 11 concentrations for each compound.

[1] = TFE3-RCC UOK109 viability, measured here: UOK109 Z-AUC
[2] = TFE3-RCC viability, measured here: UOK124 Z-AUC
[3] = TFE3-RCC viability, measured here: UOK145 Z-AUC
Potency means the concentration at half of the fitted maximal effect.

Row | SMILES | Potency (TFE3-RCC UOK109 viability) | z-score [1] | z-score [2] | z-score [3]
1 | C[C@@]12OC(=O)[C@]1([C@@H](O)[C@@H]1C=CCCC1)NC(=O)[C@H]2CCCl | 66.2 nM (active) | -1.51 | -3.3 | -2.86
2 | O=c1[nH]c2ccc(Cl)cc2c(N[C@@H]2CN3CCC2CC3)c1-c1nc2ccccc2[nH]1 | 3720 nM (active) | -0.938 | -2.71 | -1.04
3 | C[C@@H]1O[C@@H](O[C@@H]2C=C3CC[C@@H]4[C@@H](CC[C@]5(C)[C@H](c6ccc(=O)oc6)CC[C@@]45O)[C@@]3(C)CC2)[C@H](O)[C@H](O)[C@H]1O | 20.9 nM (active) | -3.96 | -3.13 | -3.36
4 | COC1=CC(C)=C[C@@H](C)[C@@H](O)[C@@H](C)CC(C)=CC=C[C@H](OC)[C@H]([C@@H](C)[C@@H](O)[C@H](C)[C@@]2(O)C[C@@H](O)[C@H](C)[C@@H](C(C)C)O2)OC1=O | 26400 nM (active) | -1.69 | -2.76 | -3.22
5 | COc1cc([C@@H]2c3cc4c(cc3[C@@H](O)C3COC(=O)C32)OCO4)cc(OC)c1O (stereo partly specified) | 41.8 nM (active) | -1.65 | -1.93 | -1.12
6 | CC(=Cc1csc(C)n1)[C@@H]1C[C@H]2O[C@@H]2CCC[C@H](C)[C@@H](O)[C@@H](C)C(=O)C(C)(C)[C@@H](O)CC(=O)O1 | – | -3.27 | -1.59 | -2.88
7 | COC(=O)[C@@H](N)CCCN=C(N)N[N+](=O)[O-] | – | 0.59 | 0.788 | 2.13
8 | CC(N[C@H]1C[C@H]1c1ccccc1)c1ccc2c(c1)OCCO2 (stereo partly specified) | – | 0.542 | 0.0589 | 0.597
9 | CCc1c(C(=O)C(N)=O)c2c(OCC(=O)O)cccc2n1Cc1ccccc1 | – | -0.00568 | 0.644 | -1.8
10 | CCOP(=O)(OCC)C(C)NC(=O)N(CCCl)N=O (stereo unspecified) | – | 0.0132 | -0.441 | 0.402
11 | C[C@@H]1CC[C@H]2[C@@H](C)C(=O)O[C@@H]3O[C@@]4(C)CC[C@H]1[C@]32OO4 | – | 0.72 | 0.74 | 0.344
12 | C#CC1(O)CCC2C3CCC4=CC(=O)CCC4(C)C3CCC21C (stereo unspecified) | – | 0.285 | 0.199 | 0.147
